Experimental data reported in PubChem BioAssay (NCATS).
“And” between values parts separate entries of the source, which are not always exact repeats. Identical values can stand only once. Records with an inconclusive call do not appear. The source made the active and inactive calls. Calls follow the shape of the dose curve; as a rule, active = well fitted curve in the direction sought with a large enough effect; inconclusive = small, poorly fitted or top-dose-only effect, or another doubt; inactive = no such curve, though single readings can be large; an effect the other way counts as inactive or inconclusive.

Legend:
[1] = target: Cellular tumor antigen p53 (Homo sapiens) (UniProt P04637); assay: Primary qHTS for small molecule compounds that upregulate eGFP-tagged delta133p53alpha (in N-terminal) cells. (AID 2060322); details: NCI-H358 eGFP-delta133p53alpha fluorescence, 24 h; activation: hits give high values;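 also: cells pre-induced with doxycycline then dosed without doxycycline; series mostly up to about 56 µM; 0% = DMSO vehicle and 100% = reference activator; nearly all actives have a fitted effect of over 75% in size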
Chain of Cellular tumor antigen p53 (Homo sapiens) (P04637 whole entry, looked up): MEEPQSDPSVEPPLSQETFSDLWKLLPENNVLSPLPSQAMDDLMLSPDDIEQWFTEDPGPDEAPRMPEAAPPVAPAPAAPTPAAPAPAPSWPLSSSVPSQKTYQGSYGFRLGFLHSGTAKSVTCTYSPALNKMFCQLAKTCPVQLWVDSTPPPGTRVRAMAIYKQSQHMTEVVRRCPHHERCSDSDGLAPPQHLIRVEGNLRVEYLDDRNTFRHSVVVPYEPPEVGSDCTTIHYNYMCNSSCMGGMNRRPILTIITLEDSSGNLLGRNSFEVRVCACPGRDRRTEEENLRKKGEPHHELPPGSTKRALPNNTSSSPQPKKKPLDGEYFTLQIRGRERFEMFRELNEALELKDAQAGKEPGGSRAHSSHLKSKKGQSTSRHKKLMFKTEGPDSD
Summary of the method: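 NCI-H358 cells pre-induced 24 h with 10 ng/ml doxycycline for eGFP-delta133p53alpha, plated dox-free and exposed 24 h at 37C to titrated compounds. Fixed, Hoechst-stained; gated GFP peak intensity by laser scanning cytometry, normalized to DMSO (0%) and 57.5 uM 5-azacytidine (100%).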

[2] = target: Aldehyde dehydrogenase, mitochondrial (Homo sapiens) (UniProt P05091); assay: qHTS for Inhibitors of the Aldehyde Dehydrogenase Family (ALDH2) Primary screen (AID 2061308);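 also: plate controls were vehicle for no effect and reference inhibitor for full effect; nearly all actives have a fitted effect of over 55% in size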
[3] = target: Retinaldehyde dehydrogenase 3 (Homo sapiens) (UniProt P47895); assay: qHTS for Inhibitors of the Aldehyde Dehydrogenase Family (ALDH1A3) Validation screen (AID 2061312); also: % is scaled to controls: 0 for no effect and ±100 for the full control effect; nearly all actives have a fitted effect of over 45% in size
[4] = target: Retinaldehyde dehydrogenase 3 (Homo sapiens) (UniProt P47895); assay: qHTS for Inhibitors of the Aldehyde Dehydrogenase Family (ALDH1A3) Primary screen (AID 2061315);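 also: plate controls were DMSO vehicle for no effect and reference inhibitor for full effect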
[5] = BET inhibitor-based combinations targeting novel dependencies in MECOM-rearranged (r) AML: SET-2 cell line (AID 2202231); details: SET-2 AML cells viability, CellTiter-Glo luminescence, 48 h; viability: hits give low values, concentration not given here; also: nearly all actives have a fitted effect of over 35% in size; also: potency is read from the fitted curve at half-maximal effect;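 as to viability: plate controls were DMSO treated cells for no effect and wells without cells for full effect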
Summary of the method: (§1)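 Each compound was tested at eleven concentrations on cells seeded at 500/well. After two days' incubation, ATP-based luminescence reported viability; responses relative to DMSO and blank wells yielded AUC and cell-line-centred Z-AUC.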

[6] = BET inhibitor-based combinations targeting novel dependencies in MECOM-rearranged (r) AML: AML-191 cell line (AID 2202236; also: nearly all actives have a fitted effect of over 35% in size; also: potency is read from the fitted curve at half-maximal effect)
Summary of the method: as §1

[7] = BET inhibitor-based combinations targeting novel dependencies in MECOM-rearranged (r) AML: AML-194 cell line (AID 2202237; also: nearly all actives have a fitted effect of over 40% in size; also: potency is read from the fitted curve at half-maximal effect)
Summary of the method: as §1

[8] = BET inhibitor-based combinations targeting novel dependencies in MECOM-rearranged (r) AML: UCSD-AML1 cell line (AID 2202235);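 also: series mostly up to about 46 µM; plate controls were DMSO vehicle wells for no effect and blank wells for full effect; nearly all actives have a fitted effect of over 40% in size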
Summary of the method: (§2)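 First, 500 cells per well were seeded; next, drugs were pinned as 11-point doses; then plates sat 48 hr in the incubator; finally CellTiter-Glo was added and luminescence read, with AUC and Z-AUC computed.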

[9] = BET inhibitor-based combinations targeting novel dependencies in MECOM-rearranged (r) AML: MV-4-11 cell line (AID 2202233); also: nearly all actives have a fitted effect of over 45% in size; also: potency is read from the fitted curve at half-maximal effect
Summary of the method: as §2

[10] = BET inhibitor-based combinations targeting novel dependencies in MECOM-rearranged (r) AML: HNT-34 cell line (AID 2202234);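 also: plate controls were vehicle wells for no effect and cell-free wells for full effect; nearly all actives have a fitted effect of over 35% in size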
Summary of the method: as §2

[11] = BET inhibitor-based combinations targeting novel dependencies in MECOM-rearranged (r) AML: OCI-AML3 cell line (AID 2202232); details: Potency: OCI-AML3 viability; also: nearly all actives have a fitted effect of over 35% in size; also: potency is read from the fitted curve at half-maximal effect
Summary of the method: as §1

Nc1ncnc2c1c(-c1cccc(OCc3ccccc3)c1)cn2C1CC(CN2CCC2)C1 (centres undefined)
active: Potency [5] 16.6 µM | Potency [6] 18.6 µM | Potency [7] 16.6 µM
inactive: activation [1] 26% and 8.59% | Potency [2] | Potency [3] | Potency [4]

OCCn1cc(-c2cnc3nnn(Cc4ccc5ncccc5c4)c3n2)cn1
inactive: activation [1] -13.3% and 3.34% | Potency [2] | Potency [3] | Potency [4] | viability [5] 101% | Potency [8] | Potency [7]

COc1ccc(CCC(=O)Nc2nc3ccc(Cl)cc3s2)cc1OC
inactive: activation [1] 9.8% and 1.91% | Potency [2] | Potency [3] | Potency [4] | viability [5] 120% | Potency [9] | Potency [8] | Potency [6] | Potency [7]

CC(C)(C)OC(=O)N[C@H]1CCCCCC=C[C@@H]2C[C@@]2(C(=O)NS(=O)(=O)C2CC2)NC(=O)[C@@H]2C[C@@H](OC(=O)N3Cc4cccc(F)c4C3)CN2C1=O
inactive: activation [1] 5.4% | Potency [2] | Potency [3] | Potency [4] | viability [5] 102% | Potency [10] | Potency [8] | Potency [6] | Potency [7]

Cc1cc(C)cc(NC(=O)Cc2ccc(OC(C)(C)C(=O)O)cc2)c1
inactive: activation [1] -4.3% | Potency [2] | Potency [3] | Potency [4] | Potency [11] | Potency [9] | Potency [10] | Potency [8] | Potency [6] | Potency [7]

Cn1cc(-c2cnn3c(N)c(Br)c([C@@H]4CCCNC4)nc23)cn1
inactive: activation [1] 3.82% | Potency [2] | Potency [3] | Potency [4]
active: Potency [11] 13.2 µM | Potency [9] 0.468 µM

CCc1nc(-c2cccc(C)c2)c(-c2ccnc(NC(=O)c3ccccc3)c2)s1
active: Potency [11] 0.0093 µM | Potency [9] 10.5 µM
inactive: activation [1] 17.2% | Potency [2] | Potency [3] | Potency [4]
